Several values for one entry are separate records, joined by “and”; a condition that tells them apart may be missing. Identical values can stand only once. Inconclusive results are not listed. Where a call stands in place of a potency, no number is given. Activity calls are given as the source filed them. Calls come from the whole dose curve; as a rule, active = well fitted curve in the direction sought with a large enough effect; inconclusive = small, poorly fitted or top-dose-only effect, or another doubt; inactive = no such curve, though single readings can be large; an effect the other way counts as inactive or inconclusive.
Legend:
[1] = qHTS of pediatric cancer cell lines to identify multiple opportunities for drug repurposing: Primary screen for NB-EBc1 cells (AID 1347095)
In short: (§1)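 Following a 5-hour attachment period, cells at 500-1,000/well received compounds and were cultured for 48 hours. CellTiter-Glo was added and luminescence read to estimate viable, metabolically active cells.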

[2] = qHTS of pediatric cancer cell lines to identify multiple opportunities for drug repurposing: Primary screen for U-2 OS cells (AID 1347096); note: nearly all actives have a fitted effect of over 50% in size
In short: (§2)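 Cells (500-1,000/well) in growth media were settled 5 h at 37 degrees C, then given compounds for 48 h. Viability was read as CellTiter-Glo luminescence. Primary runs used MIPE at 11 points (0.78 nM-46 µM) and NPC at 8 points (0.59 nM-46 µM); follow-ups used 11 points.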

[3] = qHTS of pediatric cancer cell lines to identify multiple opportunities for drug repurposing: Primary screen for Saos-2 cells (AID 1347097); note: nearly all actives have a fitted effect of over 40% in size
In short: as §1

[4] = qHTS of pediatric cancer cell lines to identify multiple opportunities for drug repurposing: Primary screen for SK-N-SH cells (AID 1347098); note: nearly all actives have a fitted effect of over 65% in size
In short: (§3)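 Cells (500-1,000/well) rested 5 h, then received compounds for 48 h; metabolically active cells were measured by CellTiter-Glo luminescence. Final concentrations spanned up to 46 µM (MIPE, 11-point) or 0.59 nM-46 µM (NPC, 8-point) in primary screens, 11-point in follow-ups.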

[5] = qHTS of pediatric cancer cell lines to identify multiple opportunities for drug repurposing: Primary screen for NB1643 cells (AID 1347099); note: nearly all actives have a fitted effect of over 50% in size
In short: as §1

[6] = qHTS of pediatric cancer cell lines to identify multiple opportunities for drug repurposing: Primary screen for LAN-5 cells (AID 1347100)
In short: as §2

[7] = qHTS of pediatric cancer cell lines to identify multiple opportunities for drug repurposing: Primary screen for BT-12 cells (AID 1347101); note: nearly all actives have a fitted effect of over 25% in size
In short: as §3

[8] = qHTS of pediatric cancer cell lines to identify multiple opportunities for drug repurposing: Primary screen for Rh18 cells (AID 1347102); note: nearly all actives have a fitted effect of over 65% in size
In short: as §2

[9] = qHTS of pediatric cancer cell lines to identify multiple opportunities for drug repurposing: Primary screen for OHS-50 cells (AID 1347103); note: nearly all actives have a fitted effect of over 40% in size
In short: as §3

[10] = qHTS of pediatric cancer cell lines to identify multiple opportunities for drug repurposing: Primary screen for RD cells (AID 1347104); note: nearly all actives have a fitted effect of over 55% in size
In short: as §1

[11] = qHTS of pediatric cancer cell lines to identify multiple opportunities for drug repurposing: Primary screen for MG 63 (6-TG R) cells (AID 1347105); note: nearly all actives have a fitted effect of over 50% in size
In short: as §1

[12] = qHTS of pediatric cancer cell lines to identify multiple opportunities for drug repurposing: Primary screen for control Hh wild type fibroblast cells (AID 1347106); note: nearly all actives have a fitted effect of over 55% in size
In short: as §2

[13] = qHTS of pediatric cancer cell lines to identify multiple opportunities for drug repurposing: Primary screen for Rh41 cells (AID 1347108); note: nearly all actives have a fitted effect of over 70% in size
In short: as §1

[14] = qHTS of pediatric cancer cell lines to identify multiple opportunities for drug repurposing: Confirmatory screen for NB1643 cells (AID 1347109); note: nearly all actives have a fitted effect of over 45% in size
In short: as §2

[15] = qHTS of pediatric cancer cell lines to identify multiple opportunities for drug repurposing: Confirmatory screen for A673 cells (AID 1347110);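 note: cells exposed to compound for 48 h before the viability read; nearly all actives have a fitted effect of over 65% in size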
In short: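 A673 cells at 500-1,000 cells/well were dosed 5 h after plating, in dilution series up to 46 uM final; primary runs used 8 or 11 points and confirmatory runs used 11 points. Viability was read by CellTiter-Glo luminescence after 48 h, against DMSO and 2.3 uM bortezomib controls.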

[16] = qHTS of pediatric cancer cell lines to identify multiple opportunities for drug repurposing: Confirmatory screen for LAN-5 cells (AID 1347113); note: nearly all actives have a fitted effect of over 65% in size
In short: as §2

[17] = qHTS of pediatric cancer cell lines to identify multiple opportunities for drug repurposing: Confirmatory screen for DAOY cells (AID 1347114); note: nearly all actives have a fitted effect of over 65% in size
In short: (§4)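 Viability measured as metabolically active cells via CellTiter-Glo luminescence following 48 hours of compound exposure, 11-point dilutions in confirmatory testing. 500-1,000 cells/well plated 5 hours before dosing; controls were DMSO and 2.3 µM bortezomib.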

[18] = qHTS of pediatric cancer cell lines to identify multiple opportunities for drug repurposing: Confirmatory screen for NB-EBc1 cells (AID 1347115);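 note: cells exposed to compound for 48 h before the viability read; nearly all actives have a fitted effect of over 45% in size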
In short: as §2

[19] = qHTS of pediatric cancer cell lines to identify multiple opportunities for drug repurposing: Confirmatory screen for SJ-GBM2 cells (AID 1347116); note: nearly all actives have a fitted effect of over 60% in size
In short: as §4

[20] = qHTS of pediatric cancer cell lines to identify multiple opportunities for drug repurposing: Primary screen for Rh30 cells (AID 1347107); note: nearly all actives have a fitted effect of over 75% in size
In short: as §2
Potency is the fitted concentration of half-maximal effect.

SMILES | Potency [1] | Potency [2] | Potency [3] | Potency [4] | Potency [5] | Potency [6] | Potency [7] | Potency [8] | Potency [9] | Potency [10] | Potency [11] | Potency [12] | Potency [13] | Potency [14] | Potency [15] | Potency [16] | Potency [17] | Potency [18] | Potency [19] | Potency [20]
CN(C)c1ccc2nc3ccc(=[N+](C)C)cc-3sc2c1 | 2.09 µM (active) and 2.66 µM (active) | 10600 nM (active) | 1.48 µM (active) and 2.66 µM (active) | 3.41 µM (active) and 5.45 µM (active) | 10600 nM (active) | 1680 nM (active) | 6.85 µM (active) and 3.09 µM (active) | 7.43 µM (active) and 3.35 µM (active) | 1.37 µM (active) and 872 nM (active) | 2.35 µM (active) and 3.76 µM (active) | 3.72 µM (active) and 2.11 µM (active) | 11900 nM (active) | 5.9 µM (active) and 6.68 µM (active) | 3290 nM (active) | 8270 nM (active) | 3690 nM (active) | 4650 nM (active) | 6570 nM (active) | 1470 nM (active) | 
COc1cc2c(cc1OC)C1CC(=O)C(CC(C)C)CN1CC2 (stereo unspecified) | inactive | inactive | inactive | inactive | inactive | inactive | inactive | inactive | inactive | inactive | inactive | inactive | inactive |  |  |  |  |  |  | inactive
CN1C(C(=O)Nc2ccccn2)=C(O)c2sccc2S1(=O)=O | inactive | inactive | inactive | inactive | inactive | inactive |  | inactive | inactive | inactive | inactive | inactive | inactive |  |  |  |  |  |  | inactive
C[C@H](Cn1cnc2c(N)ncnc21)OCP(=O)(O)O | inactive | inactive | inactive |  | inactive | inactive | inactive | inactive | inactive | inactive | inactive | inactive | inactive |  |  |  |  |  |  | inactive
Nc1ncn([C@H]2C[C@H](O)[C@@H](CO)O2)c(=O)n1 | inactive | inactive | inactive | inactive | inactive | inactive |  | inactive | inactive |  | inactive | inactive | inactive | inactive | inactive | inactive | inactive | inactive | inactive | inactive
Nc1cccc2c1CN(C1CCC(=O)NC1=O)C2=O (stereo unspecified) | inactive | inactive | inactive | inactive | inactive | inactive | inactive | inactive | inactive | inactive | inactive | inactive | inactive |  |  |  |  |  |  | inactive
CC1=C(C(=O)O)N2C(=O)[C@@H](NC(=O)[C@H](N)C3=CCC=CC3)[C@H]2SC1 | inactive | inactive | inactive | inactive | inactive | inactive | inactive | inactive | inactive | inactive | inactive | inactive | inactive |  |  |  |  |  |  | inactive
CC(C)C[C@H](NC(=O)[C@H](Cc1ccccc1)NC(=O)c1cnccn1)B(O)O | 37.6 nM (active) | 42.2 nM (active) | 469 nM (active) | 42.9 nM (active) | 29.9 nM (active) | 16.6 nM (active) | 43.2 nM (active) | 29.6 nM (active) | 87.1 nM (active) | 53.1 nM (active) | 23.5 nM (active) |  | 29.6 nM (active) | 36.9 nM (active) | 46.5 nM (active) | 32.9 nM (active) | 13.1 nM (active) | 46.5 nM (active) | 32.9 nM (active) | 93.5 nM (active)
CCC1=C(C)CN(C(=O)NCCc2ccc(S(=O)(=O)NC(=O)NC3CCC(C)CC3)cc2)C1=O (stereo unspecified) | inactive | inactive | inactive | inactive | inactive | inactive | inactive | inactive | inactive | inactive | inactive | inactive | inactive |  |  |  |  |  |  | inactive
c1cnc2cc3c(cc2n1)C1CNCC3C1 | inactive | inactive | inactive | inactive |  |  |  | inactive | inactive | inactive | inactive | inactive | inactive | inactive | inactive | inactive | inactive | inactive |  | inactive
CCOc1cc(CC(=O)N[C@@H](CC(C)C)c2ccccc2N2CCCCC2)ccc1C(=O)O | inactive | inactive | inactive | inactive |  | inactive |  | inactive | inactive | inactive | inactive | inactive | inactive | inactive |  | inactive | inactive |  | inactive | inactive
Cc1nc2n(c(=O)c1CCN1CCC(c3noc4cc(F)ccc34)CC1)CCCC2 | inactive | inactive | inactive | inactive | inactive | inactive | inactive | inactive | inactive | inactive | inactive |  | inactive |  |  |  |  |  |  | inactive
Clc1ccc2c(N3CCN(CCCN4CCN(c5ccnc6cc(Cl)ccc56)CC4)CC3)ccnc2c1 | inactive | inactive | inactive | inactive | inactive | inactive |  | inactive | inactive | inactive | inactive | inactive | inactive |  |  |  |  |  |  | inactive
